Measurements reported in PubChem BioAssay (NCATS).
Several values for one entry are separate records, joined by “and”; a condition that tells them apart may be missing. Equal values may be shown once. Inconclusive results are not listed. Activity calls are given as the source filed them. Unless noted, calls follow the shape of the dose curve; as a rule, active = well fitted curve in the direction sought with a large enough effect; inconclusive = small, poorly fitted or top-dose-only effect, or another doubt; inactive = no such curve, though single readings can be large; an effect the other way counts as inactive or inconclusive.

What was measured:
[1] = Cell Viability - SH-SY5Y (AID 544); conditions: SH-SY5Y neuroblastoma cell viability; viability change, negative = cytotoxic: at 92.2 µM (top of the series);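 also: cells exposed to compound for 40 hours; 0% = DMSO alone and -100% = 100 µM tamoxifen; nearly all actives have a fitted effect of over 55% in size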
Outline: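 Cytotoxicity is scored as a concentration-dependent fall in intracellular ATP in human SH-SY5Y cells treated 40 hr in complete culture medium. Potency is expressed as AC50 from a Hill equation fit.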

[2] = Cell Viability - Mesenchymal (AID 546);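 also: cells exposed to compound for 40 hours before reading; 0% = DMSO only and -100% = 100 µM tamoxifen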
Outline: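 Normal human renal glomerulus-derived kidney mesenchymal cells, 1000 per well in complete medium, were treated with compounds for 40 hr at 37 °C. Viability was read as intracellular ATP by CellTiter-Glo luminescence; AC50 values came from Hill-equation fits of qHTS concentration-response data.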

[3] = Cellular Toxicity (caspase-3) HUV-EC-C (AID 656);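 also: 0% = DMSO basal and 100% = 100 µM tamoxifen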
Outline: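 Luminescent Caspase-Glo 3/7 readout after 16 h, 37 °C compound exposure of HUV-EC-C endothelial cells, 1000 per well, complete medium. AC50 derived by Hill fitting, with DMSO as baseline and 100 uM tamoxifen as full activation.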

[4] = Cellular Toxicity (caspase-3) SHSY5Y (AID 657)
Outline: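 Luminescent Caspase-Glo 3/7 read-out, 1 hr room temperature, follows 16 hours of compound treatment of SH-SY5Y cells at 37 °C. Normalization: DMSO basal, 10 uM staurosporine as 100%; AC50 values from Hill-equation concentration-response fits.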

[5] = Cellular Toxicity (caspase-3) Mesangial (AID 660);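 also: combined caspase 3 and 7 activity read by Caspase-Glo luminescence; cells exposed to compound for 16 h before the caspase read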
Outline: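 Concentration-response qHTS: compound-induced rise in caspase 3/7 luminescence in human mesangial cells after 16 h, normalized to DMSO and 100 uM tamoxifen controls.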

[6] = Cellular Toxicity (caspase-3) H-4-II-E (AID 663); conditions: Potency: caspase-3 activation;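 also: cells exposed to compound for 16 hr before readout; 0% = DMSO basal and 100% = 100 µM tamoxifen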
Outline: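 Luminescence from caspase-cleaved aminoluciferin substrate, read 20 min after reagent addition, reports caspase 3/7 activation in rat H-4-II-E cells after 16 hr compound exposure. Normalized to DMSO (basal) and 100 uM tamoxifen (100%); AC50 from Hill fits.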

[7] = target: Cytochrome P450 3A4 (Homo sapiens) (UniProt P08684); assay: qHTS Assay for Inhibitors and Substrates of Cytochrome P450 3A4 (AID 884); also: % is scaled to controls: 0 for no effect and ±100 for the full control effect; nearly all actives have a fitted effect of over 50% in size
Chain of Cytochrome P450 3A4 (Homo sapiens) (P08684 whole entry, looked up): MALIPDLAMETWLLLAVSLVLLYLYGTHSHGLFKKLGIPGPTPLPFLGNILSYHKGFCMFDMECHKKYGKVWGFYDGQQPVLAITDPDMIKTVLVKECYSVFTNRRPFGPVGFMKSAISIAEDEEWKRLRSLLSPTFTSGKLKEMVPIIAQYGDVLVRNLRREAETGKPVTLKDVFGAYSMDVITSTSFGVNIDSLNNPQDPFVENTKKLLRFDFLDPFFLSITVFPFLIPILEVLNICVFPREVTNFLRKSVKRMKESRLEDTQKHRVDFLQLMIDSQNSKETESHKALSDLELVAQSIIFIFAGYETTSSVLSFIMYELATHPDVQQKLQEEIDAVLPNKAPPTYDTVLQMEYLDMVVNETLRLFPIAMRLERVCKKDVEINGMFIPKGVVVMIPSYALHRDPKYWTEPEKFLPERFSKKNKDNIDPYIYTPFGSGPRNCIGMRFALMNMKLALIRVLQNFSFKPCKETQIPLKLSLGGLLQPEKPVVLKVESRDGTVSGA
Outline: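 20 nM human CYP3A4 with 25 uM Luciferin-PPXE (at KM) in 200 mM KPO4, preincubated 10 min with compound; NADPH regeneration started a 60 min RT reaction. Luciferin detected by luminescence, normalized to 57 uM ketoconazole as full inhibition.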

[8] = MultiTox-Fluor Cytotoxicity Assay - LYMP1-001 - Live Cells (AID 947);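 also: 0% = DMSO only and full inhibition = tetraoctylammonium bromide control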
[9] = Cell Viability - LYMP1-002 - Assay at 16 hr (AID 948);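 also: 0% = DMSO alone and full effect = 92 µM tetraoctylammonium bromide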
Outline: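 ATP luminescence (CellTiter-Glo) was measured after 16 hr compound exposure at 37 C of 2500 lymphoblastoid LYMP1-002 cells per well. Concentration-response curves were fitted with the Hill equation to give AC50.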

[10] = MultiTox-Fluor Cytotoxicity Assay - LYMP1-002 - Live Cells (AID 955); also: % is scaled to controls: 0 for no effect and ±100 for the full control effect
Outline: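 Cytotoxicity in the human lymphoblastoid line LYMP1-002 is measured as loss of live-cell protease activity after 16 h treatment in complete culture medium. AC50 is derived from Hill-equation fits of qHTS concentration-response data.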

[11] = Cell Viability - LYMP2-005 (AID 967);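 also: plate controls were DMSO only for no effect and 92 µM tetraoctylammonium bromide control for full effect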
Outline: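 LYMP2-005 human lymphoblastoid cells (2500/well) were treated with compounds for 24 h at 37 C. Intracellular ATP was then measured by CellTiter-Glo luminescence after 30 min at room temperature. AC50 values came from Hill-equation fits of qHTS concentration-response data.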

[12] = Cell Viability - LYMP2-017 (AID 972); also: % is scaled to controls: 0 for no effect and ±100 for the full control effect; nearly all actives have a fitted effect of over 55% in size
Outline: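 Steps: plate 2500 lymphoblastoid cells per well; incubate 5 hr at 37 C; add compound across a concentration series and incubate 24 hr at 37 C; add CellTiter-Glo and read luminescence after 30 min at room temperature; fit Hill curves for AC50.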

[13] = Cell Viability - LYMP2-002 (AID 977);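 also: plate controls were DMSO only for no effect and 92 µM tetraoctylammonium bromide for full effect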
Outline: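 Luminescent ATP readout (CellTiter-Glo, 30 min room temperature) after 24 h compound exposure at 37 C of a human lymphoblastoid line, 2500 cells/well. AC50 values derived by standard Hill fitting of qHTS concentration-response data.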

[14] = qHTS assay for small molecule disruptors of the mitochondrial membrane potential - 1 hr assay (AID 651754; calls by dose curve; also: nearly all actives have a fitted effect of over 35% in size; also: potency is read from the fitted curve at half-maximal effect)
Outline: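 Steps: seed HepG2 cells and let attach overnight; pin-transfer compound or vehicle; incubate 1 hr at 37C; add Mito-MPS dye for 30 min; read two-channel fluorescence for monomer and aggregate forms.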

[15] = qHTS assay for small molecule disruptors of the mitochondrial membrane potential - 5 hr assay (AID 651755; calls by dose curve; also: nearly all actives have a fitted effect of over 40% in size; also: potency is read from the fitted curve at half-maximal effect)
Outline: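 HepG2 cells, attached overnight at 37C, were exposed to compound or DMSO for 5 hr at 37C, 5% CO2. Mito-MPS dye was then added for 30 min, and fluorescence read at 490/535 nm (monomers) and 540/590 nm (aggregates).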

[16] = target: Tumor necrosis factor (Homo sapiens) (UniProt P01375); assay: qHTS assay to identify small molecules that stimulate Tumor Necrosis Factor-alpha (TNF-alpha) secretion (AID 651757; active = well fitted curve in the direction sought with a large enough effect in the signal ratio; the % refers to the signal ratio; also: 0% is about no effect)
Chain of Tumor necrosis factor (Homo sapiens) (P01375 whole entry, looked up): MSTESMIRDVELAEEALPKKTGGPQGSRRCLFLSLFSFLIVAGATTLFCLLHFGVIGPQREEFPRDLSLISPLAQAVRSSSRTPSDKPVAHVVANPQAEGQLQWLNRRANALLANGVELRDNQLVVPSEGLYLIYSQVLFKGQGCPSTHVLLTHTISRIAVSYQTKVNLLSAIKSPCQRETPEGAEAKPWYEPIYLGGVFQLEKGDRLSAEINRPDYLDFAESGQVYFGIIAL
Outline: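 Secreted TNF-alpha from compound-treated THP-1 cells (17 hrs, 37 C) was quantified with a homogeneous time-resolved fluorescence antibody assay.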

[17] = qHTS assay for environmental chemicals that activate the Aryl hydrocarbon Receptor (AhR) signaling pathway (AID 651777); conditions: 1A2-DRE human hepatoma cells, luciferase, 24 h; activation: stronger effect = higher value; also: nearly all actives have a fitted effect of over 15% in size; also: potency is read from the fitted curve at half-maximal effect; as to activation: % of control where 0% means no effect
Outline: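 Human hepatoma 1A2-DRE cells, stably carrying a dioxin response element and CYP1A2 promoter driving luciferase, were exposed to compounds for 24 hr at 37 C and 5% CO2. Luciferase signal was then read after 30 min One-Glo at room temperature.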

[18] = target: Nuclear receptor ROR-gamma (Homo sapiens) (UniProt P51449); assay: qHTS assay for small molecule antagonists of the retinoid-related orphan receptor gamma (ROR-gamma) signaling pathway (AID 651802);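 also: CHO cells with doxycycline-induced ROR-gamma expression; luciferase reporter luminescence driven by ROR response element; % is scaled to controls: 0 for no effect and ±100 for the full control effect; nearly all actives have a fitted effect of over 60% in size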
Chain of Nuclear receptor ROR-gamma (Homo sapiens) (P51449 whole entry, looked up): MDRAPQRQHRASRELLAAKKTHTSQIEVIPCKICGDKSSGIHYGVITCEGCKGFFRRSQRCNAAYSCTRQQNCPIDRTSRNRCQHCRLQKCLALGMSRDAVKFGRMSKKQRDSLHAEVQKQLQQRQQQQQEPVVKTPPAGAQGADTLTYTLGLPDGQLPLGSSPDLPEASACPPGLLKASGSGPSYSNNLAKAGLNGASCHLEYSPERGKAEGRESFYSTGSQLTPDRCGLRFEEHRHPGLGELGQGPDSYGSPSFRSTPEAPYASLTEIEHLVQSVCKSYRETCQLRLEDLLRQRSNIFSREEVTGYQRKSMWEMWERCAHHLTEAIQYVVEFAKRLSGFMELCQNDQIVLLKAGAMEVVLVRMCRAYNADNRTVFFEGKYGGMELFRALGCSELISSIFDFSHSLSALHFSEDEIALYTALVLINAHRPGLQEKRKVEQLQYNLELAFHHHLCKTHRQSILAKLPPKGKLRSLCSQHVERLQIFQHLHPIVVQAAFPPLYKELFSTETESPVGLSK
Outline: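 Antagonism is scored as a fall in luminescence from a RORE-luciferase reporter in CHO cells expressing ROR under a TET-inducible promoter, measured 16hr after doxycycline induction in the presence of compound.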

[19] = target: Nuclear receptor subfamily 1 group I member 2 (Rattus norvegicus) (UniProt Q9R1A7); assay: qHTS assay for small molecule activators of the rat pregnane X receptor (rPXR) signaling pathway (AID 651751; call rule not given here; also: 0% is about no effect); conditions: rPXR reporter cells, luciferase (One-Glo), 24 h
Chain of Nuclear receptor subfamily 1 group I member 2 (Rattus norvegicus) (Q9R1A7 whole entry, looked up): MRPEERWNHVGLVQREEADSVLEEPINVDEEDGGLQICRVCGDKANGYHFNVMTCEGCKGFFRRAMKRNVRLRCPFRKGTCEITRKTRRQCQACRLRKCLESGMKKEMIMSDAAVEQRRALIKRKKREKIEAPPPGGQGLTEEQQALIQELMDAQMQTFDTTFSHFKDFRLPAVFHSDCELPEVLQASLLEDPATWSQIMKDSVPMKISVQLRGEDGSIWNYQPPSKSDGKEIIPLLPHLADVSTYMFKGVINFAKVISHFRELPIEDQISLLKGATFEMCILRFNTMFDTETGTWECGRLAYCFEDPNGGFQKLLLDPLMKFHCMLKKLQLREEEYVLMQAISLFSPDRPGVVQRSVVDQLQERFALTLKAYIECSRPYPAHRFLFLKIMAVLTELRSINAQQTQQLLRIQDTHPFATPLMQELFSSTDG

[20] = Cell Viability - LYMP2-023 (AID 975);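 also: cellular ATP measured by luciferase luminescence as viability proxy; plate controls were DMSO only for no effect and 92 µM tetraoctylammonium bromide control for full effect; nearly all actives have a fitted effect of over 55% in size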
Outline: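 Concentration-dependent drop in intracellular ATP measures acute cytotoxicity in a human lymphoblastoid line treated for 24 hours in complete culture medium. AC50 values are taken from Hill-equation fits of qHTS data.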

CC(C)[C@]12CC(=O)[C@H](C)[C@H]1C2
inactive: Potency [1] | Potency [2] | outcome [3] | outcome [4] | outcome [5] | Potency [6] | Potency [7] | outcome [8] | outcome [9] | outcome [10] | Potency [11] | Potency [12] | Potency [13] | Potency [14] | Potency [15] | outcome [16] | activation [17] -0.165% and 1.56% | Potency [18] | max response [19] 2.33% and 6.9%

Nc1ccccc1-c1ccccc1
inactive: Potency [1] | Potency [2] | outcome [3] | outcome [4] | outcome [5] | Potency [6] | Potency [7] | outcome [8] | outcome [9] | outcome [10] | Potency [11] | Potency [20] | outcome [16] | activation [17] -0.114% | Potency [18] | max response [19] 0.403%

Oc1cccc(Cl)c1Cl
inactive: Potency [1] | Potency [2] | outcome [3] | outcome [4] | outcome [5] | Potency [6] | Potency [7] | outcome [8] | outcome [9] | outcome [10] | Potency [11] | Potency [12] | Potency [20] | Potency [13] | Potency [14] | Potency [15] | outcome [16] | activation [17] 0.0475% | Potency [18] | max response [19] -2.09%

N#CCCCCC#N
inactive: Potency [1] | Potency [2] | outcome [3] | outcome [4] | outcome [5] | Potency [6] | Potency [7] | outcome [8] | outcome [9] | outcome [10] | Potency [11] | Potency [12] | Potency [20] | Potency [13] | Potency [14] | Potency [15] | outcome [16] | activation [17] 0.486% | Potency [18] | max response [19] 9.56%

C/C=C/CC#N
inactive: Potency [1] | Potency [2] | outcome [4] | outcome [5] | Potency [6] | Potency [7] | outcome [8] | outcome [10] | Potency [11] | Potency [12] | Potency [20] | Potency [13] | Potency [14] | Potency [15] | outcome [16] | activation [17] -0.768% | Potency [18] | max response [19] -0.823%

CC(=O)[O-].CC(=O)[O-].CC(=O)[O-].[Cr+3]
inactive: Potency [1] | outcome [3] | outcome [4] | outcome [5] | Potency [6] | Potency [7] | outcome [9] | outcome [10] | Potency [11] | Potency [12] | Potency [20] | Potency [13] | Potency [14] | Potency [15] | outcome [16] | activation [17] -2.21%

Clc1cccc(Cl)c1Cl
inactive: Potency [1] | outcome [3] | outcome [5] | Potency [6] | Potency [7] | outcome [9] | outcome [10] | Potency [11] | Potency [12] | Potency [20] | Potency [13] | Potency [14] | Potency [15] | outcome [16] | activation [17] -1.51% and 0.659% | Potency [18] | max response [19] -2.59% and 0.772%

CC(C#N)CCC#N (configuration not stated)
inactive: Potency [1] | Potency [2] | outcome [3] | outcome [4] | outcome [5] | Potency [7] | outcome [8] | outcome [9] | Potency [12] | Potency [13] | outcome [16] | activation [17] -0.458% | Potency [18] | max response [19] 3.89%

CCOS(C)(=O)=O
inactive: Potency [1] | Potency [2] | outcome [3] | outcome [4] | outcome [5] | Potency [6] | Potency [7] | outcome [8] | outcome [9] | outcome [10] | Potency [11] | Potency [12] | Potency [20] | Potency [13] | Potency [14] | Potency [15] | outcome [16] | activation [17] 0.384% | Potency [18] | max response [19] 1.86%

Cc1ccc(N)cc1N
inactive: Potency [2] | outcome [4] | outcome [5] | Potency [6] | Potency [7] | outcome [8] | outcome [9] | outcome [10] | Potency [11] | Potency [12] | Potency [20] | Potency [13] | Potency [18] | max response [19] 12.5% and 3.01%
active: Potency [14] 23.7 µM | Potency [15] 29.8 µM | Potency [17] 44.7 µM

N#CCBr
inactive: Potency [1] | Potency [2] | outcome [3] | outcome [5] | Potency [6] | Potency [7] | outcome [8] | outcome [9] | Potency [11] | Potency [12] | Potency [20] | Potency [13] | Potency [14] | Potency [15] | outcome [16] | activation [17] 13.7% | Potency [18] | max response [19] -1.93%

CCOC(=O)C1OC1(C)c1ccccc1 (configuration not stated)
inactive: Potency [1] | Potency [2] | outcome [3] | outcome [4] | outcome [5] | Potency [6] | Potency [7] | outcome [8] | outcome [10] | Potency [11] | Potency [12] | Potency [20] | Potency [13] | Potency [14] | Potency [15] | outcome [16] | activation [17] -0.466% | Potency [18] | max response [19] -3.02%

O=C(O)c1cc(Cl)ccc1Cl
inactive: Potency [1] | Potency [2] | outcome [4] | outcome [5] | Potency [6] | Potency [7] | outcome [8] | outcome [9] | Potency [11] | Potency [12] | Potency [20] | Potency [13] | Potency [14] | Potency [15] | outcome [16] | activation [17] -1.02% | Potency [18] | max response [19] -1.07%

O=P(OCCCl)(OCCCl)OCCCl
inactive: Potency [1] | Potency [2] | outcome [3] | outcome [5] | Potency [7] | outcome [8] | outcome [9] | outcome [10] | Potency [11] | Potency [12] | Potency [20] | Potency [13] | Potency [14] | Potency [15] | outcome [16] | activation [17] 0.332% | Potency [18] | max response [19] 6.23%

CCCCOCC1CO1 (configuration not stated)
inactive: Potency [1] | outcome [3] | outcome [4] | outcome [5] | Potency [6] | Potency [7] | outcome [8] | outcome [9] | Potency [11] | Potency [12] | Potency [20] | Potency [13] | Potency [14] | Potency [15] | outcome [16] | Potency [18] | max response [19] 2.3%
